Shown is part of a subset that was picked to be rich in hits.
RECQ1 helicase: inhibitors of human RECQ1 DNA helicase; Potency, µM (titrated, usually from 57.3 µM), inactives show at the top dose activity, negative = inhibition, hits mostly inhibitors; P46063; 240,000 compounds, 0.54% hits; RECQ1 DNA unwinding, red fluorescence kinetic read;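 also: potency is read from the fitted curve at half-maximal effect; plate controls were vehicle for no effect and no enzyme for full effect; nearly all actives have a fitted effect of over 30% in size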
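50 nM RECQ1T1 preincubated 15 min with compound in Tris pH 8.0 buffer with MgCl2, DTT, Tween-20 and 2.5 ug/ml poly(dI-dC); started with 200 nM TAMRA/BHQ-2 forked duplex and 2 mM ATP. Unwinding read as fluorescence (525/598 nm), two reads 2 h apart.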
GCN5L2 inh-1: blocks human GCN5L2 histone acetyltransferase. Q92830. GCN5L2 HAT assay, ThioGlo1 CoA-SH fluorescence. Potency, µM (doses to about 58.9 µM), without a hit: at the highest dose activity change, negative = inhibition, actives largely listed as inhibitors. 390,000 compounds, 0.21% hits. AID 504327; also: potency is read from the fitted curve at half-maximal effect; % is scaled to controls: 0 for no effect and ±100 for the full control effect
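Enzyme at 20nM final was mixed with library compounds for 15 min at room temperature. Peptide H3(1-25) at 75uM, acetyl-CoA at 70uM and ThioGlo1 at 50uM were then added. Plates were read immediately and after 20 min (Ex340nm/Em540nm).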
L3MBTL1 inh-1: inhibitors of human L3MBTL1. Potency, µM (highest dose often 57.1 µM), for the others: at the top dose activity, negative = inhibition, actives largely listed as inhibitors. 230,000 compounds, 0.66% hits. AlphaScreen L3MBTL1–H3K9me1 peptide binding; also: potency is read from the fitted curve at half-maximal effect; % is scaled to controls: 0 for no effect and ±100 for the full control effect; nearly all actives have a fitted effect of over 60% in size
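First, the protein-peptide complex forms for 30 min at room temperature (L3MBTL1 50 nM, biotinylated H3K9me1 peptide 75 nM). Next, compounds are pin-transferred and incubated 30 min. Finally, AlphaScreen beads are added and read after 30 min.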
APEX1 inh: blocks human APE1 abasic DNA cleavage; Potency, µM (titrated, usually from 65.8 µM), inactives show top-dose activity change, negative = inhibition, usual class: inhibitors; AID 2517; 350,000 compounds, 0.35% hits; P27695; recombinant APE1, TAMRA/BHQ-2 abasic DNA cleavage fluorescence;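 also: potency is read from the fitted curve at half-maximal effect; plate controls were vehicle for no effect and reference inhibitor for full effect; nearly all actives have a fitted effect of over 55% in size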
Target sequence (P27695 whole entry, looked up): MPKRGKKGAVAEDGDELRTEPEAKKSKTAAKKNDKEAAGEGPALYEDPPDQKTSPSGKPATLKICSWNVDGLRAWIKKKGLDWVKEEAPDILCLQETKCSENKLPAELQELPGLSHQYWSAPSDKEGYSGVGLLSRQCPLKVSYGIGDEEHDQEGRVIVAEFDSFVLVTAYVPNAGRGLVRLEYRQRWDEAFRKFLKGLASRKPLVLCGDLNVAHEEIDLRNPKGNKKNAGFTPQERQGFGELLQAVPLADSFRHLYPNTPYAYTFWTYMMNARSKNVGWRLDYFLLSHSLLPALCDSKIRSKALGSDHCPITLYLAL
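Readout is kinetic fluorescence (ex 525, em 598 nm) from cleavage of 50 nM TAMRA/BHQ-2 THF abasic duplex by 0.75 nM APE1, compound added 15 min beforehand at RT.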
JMJD2E inh: inhibitors of human JMJD2E histone demethylase; B2RXH2; JMJD2E catalytic domain, FDH-coupled NADH fluorescence (FDH is formaldehyde dehydrogenase); Potency, µM (series often up to 57.1 µM), for inactives: at the top dose activity change, negative = inhibition, usual class: inhibitors; 230,000 compounds, 1.6% hits; AID 2147; active = well fitted inhibition curve with a large enough effect, not every such curve was filed as active; inconclusive = small, poorly fitted or top-dose-only effect, or another doubt; inactive = no such curve, though single readings can be large or run the other way;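 also: potency is read from the fitted curve at half-maximal effect; 0% = wells with enzyme and -100% = buffer wells without enzyme; nearly all actives have a fitted effect of over 50% in size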
Target sequence (B2RXH2 1-337 limits assumed): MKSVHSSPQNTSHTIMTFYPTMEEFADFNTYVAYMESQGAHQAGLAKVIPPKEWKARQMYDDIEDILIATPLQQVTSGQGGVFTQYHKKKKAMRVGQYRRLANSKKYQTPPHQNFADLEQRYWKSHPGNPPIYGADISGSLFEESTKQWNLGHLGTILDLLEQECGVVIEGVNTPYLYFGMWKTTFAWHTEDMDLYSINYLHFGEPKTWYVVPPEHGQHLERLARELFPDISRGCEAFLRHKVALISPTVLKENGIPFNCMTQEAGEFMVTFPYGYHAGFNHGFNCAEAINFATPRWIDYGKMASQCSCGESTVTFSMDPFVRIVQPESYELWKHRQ
BLM inh: inhibitors of human Bloom syndrome helicase BLM. P54132. recombinant BLM DNA unwinding, fluorescence dequenching. Potency, µM (doses to about 56.1 µM), for the others: top-dose activity change, negative = inhibition, usual class: inhibitors. 350,000 compounds, 0.2% hits. AID 2528;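 also: potency is read from the fitted curve at half-maximal effect; plate controls were vehicle for no effect and no enzyme for full effect; nearly all actives have a fitted effect of over 35% in size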
L3MBTL1 inh-2: blocks human L3MBTL1 methyl-lysine binding | shares compounds with L3MBTL1 inh-1 | L3MBTL1 methyl-lysine binding inhibition, biochemical qHTS | Potency, µM, usual class: inhibitors | 500 compounds, 91% hits | AID 540279; also: potency is read from the fitted curve at half-maximal effect; nearly all actives have a fitted effect of over 70% in size
AlphaScreen ctr2: counter-screen for L3MBTL1 inhibitors: AlphaScreen signal interference; 500 tested, under 10 active; AID 602224; AlphaScreen counterscreen, signal inhibition; shares compounds with L3MBTL1 inh-1; Potency, µM (titrated, usually from 57.1 µM), without a hit: at the top dose activity change, negative = inhibition, actives largely listed as inhibitors; also: potency is read from the fitted curve at half-maximal effect; 0% is about no effect
GCN5L2 inh-2: human KAT2A HAT inhibition, hit confirmation; shares compounds with GCN5L2 inh-1; GCN5L2 HAT, ThioGlo1 CoA fluorescence, 20 min; Potency, µM, usual class: inhibitors; 140 compounds, 70% hits; AID 588347
* marks the source's active call; other numbers are inactive results; i = inactive; ? = inconclusive; nt = no result shown; [ ] = remark or other dose. Unless noted, calls follow the shape of the dose curve; as a rule, active = well fitted curve in the direction sought with a large enough effect; inconclusive = small, poorly fitted or top-dose-only effect, or another doubt; inactive = no such curve, though single readings can be large; an effect the other way counts as inactive or inconclusive.

SMILES	RECQ1 helicase	GCN5L2 inh-1	L3MBTL1 inh-1	APEX1 inh	JMJD2E inh	BLM inh	GCN5L2 inh-2	others
C=CCn1c(SCC(=O)Nc2cc(Cl)ccc2C(=O)O)nc2sc(C)c(C)c2c1=O	nt	32µM*	1%	-5%	nt	nt	?
C/C(=N\Nc1nnc2c3ccccc3n(C)c2n1)c1ccc(C)o1	-40%	0%	-4%	-7%	-2%	-5%	nt
O=C(Cc1nn[nH]n1)c1ccccc1O	3%	1%	12%	4%	-27%	-1%	nt
Cn1c(CO)cnc1S(=O)(=O)Cc1c(Cl)cccc1Cl	nt	15%	nt	38%	nt	-2%	nt
CC(C)(C)c1ccc(OCC(=O)Nc2ccc(C(=O)Nc3ccccc3C(=O)O)cc2)cc1	nt	32µM*	nt	-6%	nt	-6%	23*
CCOc1cc(/C=C2\C(=O)N(c3nc(-c4ccc(Br)cc4)cs3)N=C2c2ccccc2)ccc1O	-23%	?	nt	3%	-9%	?	5.1*
COc1cccc([C@@H]2Oc3ccc(OC)cc3C(=O)[C@H]2OC(=O)NCCc2ccc(OC)c(OC)c2)c1	-1%	nt	nt	1%	14%	-6%	nt
COc1ccccc1NC(=O)c1nn(C)cc1Br	-12%	2%	-2%	-5%	-1%	-1%	nt
Cc1cc2nc(-c3ccc[nH]c3=O)[nH]c2cc1C	nt	28µM*	nt	29%	nt	0%	36*
O=C(Oc1c(CN2CCOCC2)cc(Cl)c2cccnc12)c1ccccc1F	-6%	-4%	14µM*	-2%	32µM*	4%	nt	L3MBTL1 inh-2=27*;AlphaScreen ctr2=2%
CCN(CC)S(=O)(=O)c1ccc2c(c1)N(CC(=O)NCCc1ccccc1)C(=O)CO2	nt	2%	nt	nt	nt	-5%	nt
C/C(CCN1CCCc2nc(C)c(C)cc21)=N\OC[C@@H](C)[C@H](OCc1ccccc1)C(C)C	i[11.5 µM]	nt	nt	3%[12.4 µM]	nt	0%[12.4 µM]	nt
Cc1cccc(NC(=O)c2ccc(OCc3c(C)noc3C)cc2)c1	nt	0%	5%	-9%	nt	nt	nt
O=C(Nc1ccc(O)c(-c2nc3ccccc3o2)c1)C1(c2ccc(Cl)cc2)CCCC1	0%	?	60%	4%	4%	-8%	14*
CC(C)(C)c1cc(-c2csc(Nc3ccccc3)[n+]2Cc2ccc(C(=O)O)cc2)cc(C(C)(C)C)c1O	-17%	22µM*	-18%	3%	4%	-12%	18*
CC1=NN(c2cccc(C(=O)O)c2)C(=O)/C1=C\C=C\c1ccco1	0%	?	3.2µM*	2%	9%	18%	?
O=C(CN1C(=O)/C(=C2\SC(=S)N(CCS(=O)(=O)O)C2=O)c2ccccc21)Nc1cccc(Br)c1	nt	20µM*	nt	6.7µM*	nt	-15%	11*
O=C(Nc1cc(Cl)ccc1Cl)c1noc2c1CCCC2	i	-4%	nt	-4%	-23%	0%	nt
Cc1ccc(N2C(=O)C3C4C=CC(CC4)C3C2=O)cc1[N+](=O)[O-] (centres undefined)	nt	?	6%[2.29 µM]	20%	nt	-4%	16*
O=C(Nc1cccc(C(F)(F)F)c1)c1ccc2nc(-c3ccco3)c(-c3ccco3)nc2c1	i	?	nt	14%	14µM*	?	18*
COC/C=C/C1=CC2=CC(=O)C(C)(OC(=O)c3cnc4ccccc4n3)C(=O)C2=CN1c1ccccc1 (centres undefined)	-27%	-13%	nt	0%[12.4 µM]	0%[11.4 µM]	-6%[12.4 µM]	nt
Cc1ccc(S(=O)(=O)N2[C@@H](c3ccccc3F)C(C(=O)O)=CC[C@H]2c2ccc(Cl)c(Cl)c2)cc1	nt	28µM*	-7%	26%	nt	nt	?
O=C(O)C1=CC[C@@H](c2ccc(Cl)cc2)N(S(=O)(=O)c2ccc(Cl)cc2)[C@H]1c1ccc(Br)cc1	nt	25µM*	-5%	-11%	nt	nt	18*
N#CCCCS(=O)(=O)c1nnnn1-c1ccc(F)cc1Br	-1%	nt	nt	3%	5%	4%	nt
CC(=O)Nc1nonc1-c1nnc(SCC(=O)Nc2ccc(F)cc2F)n1-c1ccccc1	nt	1%	nt	nt	nt	-3%	nt
SMILES	RECQ1 helicase	GCN5L2 inh-1	L3MBTL1 inh-1	APEX1 inh	JMJD2E inh	BLM inh	GCN5L2 inh-2	others
COC(=O)C(NS(N)(=O)=O)C(C)C (centres undefined)	i	nt	nt	1%	nt	1%	nt
N#C/C(=C/c1ccc(OCc2ccc(C(=O)O)cc2)c(Br)c1)c1cccc(F)c1	5%	?	nt	?	-11%	-25%	nt
Nc1ccc2nn(-c3cccc4ccccc34)nc2c1	7%	?	-4%	-1%	?	-14%	23*
CCc1ccc(S(=O)(=O)/N=C2/C=C(Sc3ncn[nH]3)C(=O)c3ccccc32)cc1	?	32µM*	?	?	3.5µM*	22µM*	4.6*
COc1ccc(/C=N/NC(=O)c2cc(-c3ccccc3)nc3ccccc23)c(C(=O)O)c1OC	nt	-3%	nt	17%	nt	0%	nt
O=C(O)c1cc(Cl)ccc1-c1ccc(/C=C/c2cc(C(F)(F)F)[nH]c(=O)n2)o1	-1%	0%	?	-1%	?	5%	nt
CSCCOC(=O)c1[nH]c2c(c1C)C(=O)CC(c1ccco1)C2 (centres undefined)	-21%	-24%	35µM*	13µM*	-5%	-29%	nt	L3MBTL1 inh-2=19*;AlphaScreen ctr2=-5%
O=C(CN1C(=O)/C(=C2/SC(=S)N(CCS(=O)(=O)O)C2=O)c2ccccc21)Nc1cccc(C(F)(F)F)c1	nt	28µM*	?	?	nt	nt	?
OCc1ccnc2c(O)cccc12	13%	0%	-85%	0%	?	5%	nt
O=C(NCCC[N+]1=CC=N[C@H]1c1ccccc1)N1CCCc2nc(-c3ccc(Br)cc3)ccc21	-1%[11.5 µM]	nt	nt	-1%[12.4 µM]	nt	-2%[12.4 µM]	nt
COC(=O)/C=c1/sc2nc3ccccc3n2c1=O	-5%	?	-6%	-11%	-1%	1%	nt
O=C1CCC(C(=O)Nc2cccc(S(=O)(=O)Nc3ccccc3F)c2)=NN1	nt	?	-1%	27%	nt	nt	11*
CC(NC(=O)c1sc2cc([N+](=O)[O-])ccc2c1Cl)C(C)(C)C (centres undefined)	-9%	?	0%	-1%	-29%	-2%	3.6*
Cc1ccnc(NC(c2cccnc2)c2ccc3cccnc3c2O)c1 (centres undefined)	-1%	17%	13µM*	3%	5.6µM*	-4%	nt	L3MBTL1 inh-2=11*;AlphaScreen ctr2=-91%
